Source: the supplement of paper PMC6555819

Experiments:
Assay in all cases: PBM binding z-score (relative to random genomic background probes); higher = stronger binding; sequences stand for … in GC…GCGATTGACAGCGTAGAATGAAGG
[1] = test system: FXR:RXRa (NR concentration 270 nM, RXRa partner concentration 90 nM)
In short: (§1)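 For binding z-scores, the reference was random background probes on custom Agilent 4×180K protein-binding microarrays. These arrays were incubated 1 h with ligand-free nuclear receptor dimers in PBS pH 7.4, 2% milk, 0.02% Triton X-100, 1 mM DTT, 0.2 mg/mL BSA and 0.4 mg/ml salmon testes DNA. Fluorescence was scanned after antibody detection of each partner (one per run) and regression-normalized.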

[2] = test system: LXRa:RXRa (NR concentration 270 nM, RXRa partner concentration 90 nM)
In short: as §1

[3] = test system: LXRa homodimer (NR concentration 270 nM)
In short: as §1

[4] = test system: LXRb:RXRa (NR concentration 270 nM, RXRa partner concentration 90 nM)
In short: as §1

[5] = test system: LXRb homodimer (NR concentration 270 nM)
In short: as §1

[6] = test system: PPARa:RXRa (NR concentration 270 nM, RXRa partner concentration 90 nM)
In short: as §1

[7] = test system: PPARg:RXRa (NR concentration 180 nM, RXRa partner concentration 90 nM)
In short: as §1

[8] = test system: PPARg:RXRa 270nM:90nM, anti-RXR (NR concentration 270 nM, RXRa partner concentration 90 nM)
In short: as §1

[9] = test system: PPARg:RXRa 30nM:10nM, anti-RXR (NR concentration 30 nM, RXRa partner concentration 10 nM)
In short: as §1

[10] = test system: PPARg:RXRa 90nM:30nM, anti-RXR (NR concentration 90 nM, RXRa partner concentration 30 nM)
In short: as §1

[11] = test system: PPARg:RXRa DBDmut IVT, anti-RXR (DBD mutation: RXRa K156A/R161A, NR concentration 270 nM, RXRa partner concentration 90 nM)
In short: as §1

[12] = test system: PPARg:RXRa IVT, anti-PPARg (NR concentration 270 nM, RXRa partner concentration 90 nM)
In short: as §1

[13] = test system: PPARg DBDmut:RXRa IVT, anti-PPARg (DBD mutation: PPARg1 K132A/R137A, NR concentration 270 nM, RXRa partner concentration 90 nM)
In short: as §1

[14] = test system: PPARg DBDmut IVT, anti-PPARg (DBD mutation: PPARg1 K132A/R137A, NR concentration 270 nM)
In short: as §1

[15] = test system: PPARg homodimer (NR concentration 180 nM)
In short: as §1

[16] = test system: PXR:RXRa (NR concentration 270 nM, RXRa partner concentration 90 nM)
In short: as §1

[17] = test system: PXR homodimer (NR concentration 270 nM)
In short: as §1

[18] = test system: RARa:RXR (NR concentration 270 nM, RXRa partner concentration 90 nM)
In short: as §1

[19] = test system: RARa homodimer (NR concentration 270 nM)
In short: as §1

[20] = test system: RARb:RXRa (NR concentration 270 nM, RXRa partner concentration 90 nM)
In short: as §1

Q: ACTTCCGGGTCAACGAGGTTATAGCACGCGTATA was tested. Which PBM binding z-score [1] did it give?
A: 6.37

Q: What about the PBM binding z-score [2] of the same sequence?
A: 4.46

Q: What about the PBM binding z-score [3] of the same sequence?
A: 0.851

Q: What about the PBM binding z-score [4] of the same sequence?
A: 4.24

Q: And the PBM binding z-score [5]?
A: 1.38

Q: And the PBM binding z-score [6]?
A: 5.23

Q: What about the PBM binding z-score [7] of the same sequence?
A: 6.06

Q: And the PBM binding z-score [8]?
A: 5.53

Q: What about the PBM binding z-score [9] of the same sequence?
A: 2.51

Q: And the PBM binding z-score [10]?
A: 4.51

Q: And the PBM binding z-score [11]?
A: 4.21

Q: What about the PBM binding z-score [12] of the same sequence?
A: 5.27

Q: What about the PBM binding z-score [13] of the same sequence?
A: 1.78

Q: What about the PBM binding z-score [14] of the same sequence?
A: 0.785

Q: What about the PBM binding z-score [15] of the same sequence?
A: 3.05

Q: And the PBM binding z-score [16]?
A: 4.91

Q: What about the PBM binding z-score [17] of the same sequence?
A: 6.49

Q: What about the PBM binding z-score [18] of the same sequence?
A: 4.87

Q: What about the PBM binding z-score [19] of the same sequence?
A: 0.82

Q: And the PBM binding z-score [20]?
A: 3.97

Q: Which results are given for CCTACTGGGCCACAAAGGTCATTGATGCCGATAA?
A: PBM binding z-score [1]: 4.47; PBM binding z-score [2]: 5.11; PBM binding z-score [3]: 4.74; PBM binding z-score [4]: 4.39; PBM binding z-score [5]: 0.772; PBM binding z-score [6]: 5.25; PBM binding z-score [7]: 6.17; PBM binding z-score [8]: 5.75; PBM binding z-score [9]: 3.17; PBM binding z-score [10]: 5.54; PBM binding z-score [11]: 4.98; PBM binding z-score [12]: 5.53; PBM binding z-score [13]: 0.0367; PBM binding z-score [14]: -0.795; PBM binding z-score [15]: 3.95; PBM binding z-score [16]: 5.34; PBM binding z-score [17]: 5.11; PBM binding z-score [18]: 5.76; PBM binding z-score [19]: 1.78; PBM binding z-score [20]: 4.2

Q: Which results are given for CAAACTAGGTCAAAGGTCCAAGTCGAGCCAACCA?
A: PBM binding z-score [1]: 5.12; PBM binding z-score [2]: 4.21; PBM binding z-score [3]: 0.693; PBM binding z-score [4]: 3.08; PBM binding z-score [5]: 0.0587; PBM binding z-score [6]: 6.27; PBM binding z-score [7]: 12.8; PBM binding z-score [8]: 10.1; PBM binding z-score [9]: 12.4; PBM binding z-score [10]: 12.2; PBM binding z-score [11]: 8.79; PBM binding z-score [12]: 8.36; PBM binding z-score [13]: 1.57; PBM binding z-score [14]: 1.19; PBM binding z-score [15]: 3.75; PBM binding z-score [16]: 3.24; PBM binding z-score [17]: 0.0421; PBM binding z-score [18]: 5.03; PBM binding z-score [19]: 0.553; PBM binding z-score [20]: 4.19

Q: What does the source list for GCTGCTAGGTCAACTGATGGTCAGCTTAAGCTCG?
A: PBM binding z-score [1]: 4.41; PBM binding z-score [2]: 3.13; PBM binding z-score [3]: 0.215; PBM binding z-score [4]: 2.09; PBM binding z-score [5]: 0.173; PBM binding z-score [6]: 3.5; PBM binding z-score [7]: 2.44; PBM binding z-score [8]: 2.97; PBM binding z-score [9]: 0.312; PBM binding z-score [10]: 2.07; PBM binding z-score [11]: 5.04; PBM binding z-score [12]: 4.2; PBM binding z-score [13]: -0.326; PBM binding z-score [14]: -0.587; PBM binding z-score [15]: 2.5; PBM binding z-score [16]: 1.85; PBM binding z-score [17]: -0.712; PBM binding z-score [18]: 3.1; PBM binding z-score [19]: -0.0481; PBM binding z-score [20]: 4.24

Q: For ATATTTAGGTTACATCCGGGTCATTCAGGCTATG, which PBM binding z-score [1] is on record?
A: 2.65

Q: What about the PBM binding z-score [2] of the same sequence?
A: 4.19

Q: And the PBM binding z-score [3]?
A: 2.61

Q: And the PBM binding z-score [4]?
A: 3.21

Q: What about the PBM binding z-score [5] of the same sequence?
A: 1.94

Q: And the PBM binding z-score [6]?
A: 4.28

Q: And the PBM binding z-score [7]?
A: 4.37

Q: And the PBM binding z-score [8]?
A: 4.16

Q: And the PBM binding z-score [9]?
A: 2.28

Q: What about the PBM binding z-score [10] of the same sequence?
A: 3.35

Q: What about the PBM binding z-score [11] of the same sequence?
A: 6.5

Q: What about the PBM binding z-score [12] of the same sequence?
A: 6.04

Q: And the PBM binding z-score [13]?
A: 2.49

Q: And the PBM binding z-score [14]?
A: 3.35

Q: What about the PBM binding z-score [15] of the same sequence?
A: 3.88

Q: And the PBM binding z-score [16]?
A: 3.75

Q: And the PBM binding z-score [17]?
A: 3.78

Q: And the PBM binding z-score [18]?
A: 4.29

Q: And the PBM binding z-score [19]?
A: 3.08

Q: What about the PBM binding z-score [20] of the same sequence?
A: 2.54

Q: How did the PBM binding z-score [1] turn out when GCTAGTTGGTCAGTAACAGGTCACACACCGGTCG was run?
A: 0.984

Q: What about the PBM binding z-score [2] of the same sequence?
A: 1.45

Q: And the PBM binding z-score [3]?
A: 1.48

Q: And the PBM binding z-score [4]?
A: 1.39

Q: What about the PBM binding z-score [5] of the same sequence?
A: -0.167

Q: And the PBM binding z-score [6]?
A: 2.06

Q: What about the PBM binding z-score [7] of the same sequence?
A: 0.82

Q: What about the PBM binding z-score [8] of the same sequence?
A: 1.12

Q: And the PBM binding z-score [9]?
A: -0.211

Q: And the PBM binding z-score [10]?
A: 0.627

Q: What about the PBM binding z-score [11] of the same sequence?
A: 0.713

Q: And the PBM binding z-score [12]?
A: 1.57

Q: And the PBM binding z-score [13]?
A: -0.131

Q: And the PBM binding z-score [14]?
A: 0.285

Q: What about the PBM binding z-score [15] of the same sequence?
A: 1.45

Q: What about the PBM binding z-score [16] of the same sequence?
A: 1.85

Q: What about the PBM binding z-score [17] of the same sequence?
A: 0.169

Q: And the PBM binding z-score [18]?
A: 2.32

Q: And the PBM binding z-score [19]?
A: 1.15

Q: What about the PBM binding z-score [20] of the same sequence?
A: 2.24

Q: CAAGCTAGGTCACGAAAGGTCAAAGTCGAATGAC was tested. Which PBM binding z-score [1] did it give?
A: 7.45

Q: What about the PBM binding z-score [2] of the same sequence?
A: 8.14

Q: And the PBM binding z-score [3]?
A: 8.09

Q: What about the PBM binding z-score [4] of the same sequence?
A: 7.63

Q: And the PBM binding z-score [5]?
A: 2.75

Q: What about the PBM binding z-score [6] of the same sequence?
A: 6.5

Q: What about the PBM binding z-score [7] of the same sequence?
A: 7.39

Q: And the PBM binding z-score [8]?
A: 7.14

Q: What about the PBM binding z-score [9] of the same sequence?
A: 4.23

Q: And the PBM binding z-score [10]?
A: 6.31

Q: What about the PBM binding z-score [11] of the same sequence?
A: 5.1

Q: And the PBM binding z-score [12]?
A: 6.14

Q: What about the PBM binding z-score [13] of the same sequence?
A: 2.17

Q: What about the PBM binding z-score [14] of the same sequence?
A: -0.0947

Q: What about the PBM binding z-score [15] of the same sequence?
A: 7.93

Q: And the PBM binding z-score [16]?
A: 7.36

Q: And the PBM binding z-score [17]?
A: 3.04

Q: And the PBM binding z-score [18]?
A: 7.85

Q: What about the PBM binding z-score [19] of the same sequence?
A: 4.08

Q: What about the PBM binding z-score [20] of the same sequence?
A: 5.61

Q: CCTACTGGGCCATCAGGTCAATGATATCAACGTT was tested. Which PBM binding z-score [1] did it give?
A: 1.53

Q: And the PBM binding z-score [2]?
A: 0.905

Q: What about the PBM binding z-score [3] of the same sequence?
A: 0.486

Q: What about the PBM binding z-score [4] of the same sequence?
A: 1.15

Q: What about the PBM binding z-score [5] of the same sequence?
A: -0.402

Q: What about the PBM binding z-score [6] of the same sequence?
A: 2.54

Q: What about the PBM binding z-score [7] of the same sequence?
A: 2.79

Q: And the PBM binding z-score [8]?
A: 3.37

Q: What about the PBM binding z-score [9] of the same sequence?
A: 0.642

Q: What about the PBM binding z-score [10] of the same sequence?
A: 2.76

Q: What about the PBM binding z-score [11] of the same sequence?
A: 4.61

Q: And the PBM binding z-score [12]?
A: 5.43

Q: And the PBM binding z-score [13]?
A: 0.416

Q: What about the PBM binding z-score [14] of the same sequence?
A: 0.266

Q: And the PBM binding z-score [15]?
A: 1.14

Q: And the PBM binding z-score [16]?
A: 1.16

Q: And the PBM binding z-score [17]?
A: 0.0872

Q: What about the PBM binding z-score [18] of the same sequence?
A: 1.6

Q: And the PBM binding z-score [19]?
A: -0.0644

Q: What about the PBM binding z-score [20] of the same sequence?
A: 2.19
